One assay deals with MRC1L1. The experiment in a line: pooled miR-30 sensor sort-seq; sequence = guide strand. To be noted: shRNA.
In the case of TAAAGCTACACAATCATTCCGT, the sensor-assay potency score (higher = more potent) stood at 0.804.
TATAGTAACAGTGACCATGGAA: the sensor-assay potency score (higher = more potent) stood at 0.0156.
The sequence TTTCTGAACAATCCTATCCAAA came in with a sensor-assay potency score (higher = more potent) of -1.03.
The same measure, in the same setting: as for TACAGCTTGAAACACAAGCTTG, the figure is -1.09; as for TAACAACACAGTCAGCATCTTC, -0.367; as for TTATAGATTAAAAATTGCCTGG, -0.0737.
On the same count and under the same terms, next, TAGAGAGTGATAGCAACCCAGT: -0.877.
The same measure, in the same setting: next, TTCTGAATTGACATCATTCAGC: -0.303; TTGGGTTCGGGAGTCGTCGTGG: 0.34.
TTGCTCATGAATCTCTGTGATG returned a sensor-assay potency score (higher = more potent) of -0.904.

A further assay concerns the target MRFAP1. The description is as above. To be noted: shRNA.
On to TCTCCTTGGCCTTCTCCTCGGC, for which the sensor-assay potency score (higher = more potent) was -0.368.
The sequence TATCCGCCGGACCAGCTCCACC registered a sensor-assay potency score (higher = more potent) of -1.87.
For TTCGCAATCTCCTTGGCCTTCT, the sensor-assay potency score (higher = more potent) is -0.202.
AGCACCTCCACTTCCTCCGGTT registered a sensor-assay potency score (higher = more potent) of -1.22.
As to CTGGATGAGCATATTGTCCATC, the sensor-assay potency score (higher = more potent) is -2.34.
Consider TCCTCGGCCTTCTCGCACCTCT, for which the sensor-assay potency score (higher = more potent) is -1.7.
Same read-out and setting: next, TTGATCTGGATGAGCATATTGT: -0.361; TTGACCAGAATCCATTGGCTGG: -0.987; TTTGATCTGGATGAGCATATTG: -1.65.
Regarding TTCTCCTCGGCCTTCTCGCACC, the sensor-assay potency score (higher = more potent) is -1.46.
Sequence TCTGGATGAGCATATTGTCCAT showed a sensor-assay potency score (higher = more potent) of -0.959.
With ATGAGCATATTGTCCATCTCCC, the sensor-assay potency score (higher = more potent) was -0.693.

Values taken from the OligoGym collection.
Also: reference of the scale not given here.
